MbtI inh: MbtI salicylate synthase inhibitors, primary screen, biochemical, fluorescence intensity; P9WFX0; purified MbtI enzyme, fluorescence intensity read-out; inhibition, % (test concentration not listed); actives 0.89% (n = 100,000); in the data active = inhibition mostly above about 56%, no sharp cut-off; inactive = mostly below about 77%
MenB inh: M. tuberculosis MenB inhibitors, primary screen, biochemical, absorbance; 1,4-dihydroxy-2-naphthoyl-CoA synthase (Mycobacterium tuberculosis (strain ATCC 25618 / …; MenB enzyme assay, absorbance read-out; inhibition, % (test concentration not listed); actives 0.43% (n = 100,000); in the data active = inhibition above about 21%, passing the limit was not always enough
Target sequence (P9WNP5 whole entry, looked up): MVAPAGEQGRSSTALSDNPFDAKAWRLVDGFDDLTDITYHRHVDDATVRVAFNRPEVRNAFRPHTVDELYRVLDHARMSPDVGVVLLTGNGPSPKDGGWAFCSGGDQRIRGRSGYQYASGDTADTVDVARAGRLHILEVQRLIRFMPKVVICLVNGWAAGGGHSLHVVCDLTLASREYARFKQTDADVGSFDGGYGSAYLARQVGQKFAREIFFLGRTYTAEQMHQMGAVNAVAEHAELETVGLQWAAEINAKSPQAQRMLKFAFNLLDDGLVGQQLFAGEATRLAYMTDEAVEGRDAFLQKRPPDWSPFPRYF
PV pol inh: poliovirus RdRp elongation inhibitors, primary screen, biochemical, fluorescence polarization, total intensity. % elongation, % (compound at 16.7 µg/mL). Genome polyprotein (Poliovirus type 1 (strain Mahoney)), P03300. poliovirus polymerase elongation; active compounds read low. actives 0.66% (n = 150,000). AID 588519, 2011; in the data active = % elongation below about 90%
AID504770: growth inhibition of E. coli YBA685, primary screen, V. cholerae RctB inhibitors; actives 0.27% (n = 130,000); AID 504770, 2011; z-score (test concentration not listed); E. coli YBA685 rctB-dependent plasmid, OD600 growth, 3 h; active compounds read low; in the data active = z-score below about -2, passing the limit was not always enough
Numbers stand for hits; . = inactive; / = no result given. Sampled rows, rich in hits. Any-hit rate of the full collection: about 1.5%.

SMILES	MbtI inh	MenB inh	PV pol inh	AID504770
CC1=C/C(=N/OC(=O)c2ccccc2)C=CC1=O	.	.	.	.
CCCN(Cc1nnc(-c2ccco2)o1)C(=O)c1ccccc1SCC(=O)Nc1ccc(F)cc1	.	.	.	.
CC(Sc1nc(N)cc(=O)[nH]1)c1nc2ccccc2c(=O)[nH]1 (centres undefined)	.	.	.	.
CSC1=Nc2ccccc2CN1c1ccc(Br)cc1	/	.	.	.
CC(=S)Nc1ccc2c(c1)OCO2	73	.	72	.
COCc1c(CN)cnc(C)c1N	.	.	.	.
O=c1c(=N\O)/c(=N/O)c(=O)c2ccccc12	.	.	60	-5.3
CC1CC(C)CN(C(=O)CNC(=O)Cn2cnc3ccccc3c2=O)C1 (centres undefined)	.	.	.	.
CC(C)(C)C(=O)OCc1nc(-c2ccc(C#N)cc2)cs1	/	/	/	.
COc1cc(/C=N/NC(N)=O)cc(Br)c1OC	.	.	.	.
CC12CC(C)(C)C(C#N)(C(N)=C1C#N)C(=C(C#N)C#N)N2 (centres undefined)	.	.	83	.
O=C(CSc1nc2ccccc2s1)c1ccc[nH]1	.	.	58	.
CN(C)c1nc(C2CC2)nc2c1nnn2Cc1ccccc1Cl	.	38	.	.
Cc1cc(C(F)(F)F)c(C#N)c(SCC(=O)c2ccccc2)n1	/	.	.	.
CCCCC1(O)CC(C)(C)N([O])C(C)(C)C1	.	44	.	.
COc1ccc(-c2cc(C(F)F)nc(NN)n2)cc1	.	.	.	.
CCOC(=O)c1sc(CN2CCN(c3cccc(Cl)c3)CC2)nc1C	/	/	/	.
O=C1NNC(=S)Nc2ccccc21	.	.	.	.
C=CCNC(=O)c1cc(-c2ccc(OC)cc2)on1	.	.	.	.
C=CCn1c(CSc2ccc(C)cc2)n[nH]c1=S	74	.	.	.
CCOC(=O)c1c(NC(=O)c2ccc(S(=O)(=O)N(CCOC)CCOC)cc2)sc2c1CC(C)(C)NC2(C)C	/	/	83	/
CN(C)c1ccc(/C=C2\C(=O)N(c3ccccc3)N=C2C(=O)O)cc1	.	.	.	.
O=C1C(Sc2ncn[nH]2)=C/C(=N/S(=O)(=O)c2ccc(Cl)cc2)c2ccccc21	95	/	/	.
CC(C)CNC(=O)CSc1nc(-c2ccc(F)cc2)cc(C(F)(F)F)n1	.	.	.	.
N#CCc1nc(-c2cccc(Cl)c2)n[nH]1	74	.	.	.
SMILES	MbtI inh	MenB inh	PV pol inh	AID504770
CC(c1n[nH]c(=S)n1Cc1ccccc1)N(C)C (centres undefined)	59	.	.	.
CCN(CC)S(=O)(=O)c1ccc2oc(SCc3cn4c(C)cccc4n3)nc2c1	.	.	.	.
CCOC(=O)n1c(=O)oc2cc(Cl)ccc21	.	.	.	.
CCc1c(C)sc(NC(=O)CCCC(=O)O)c1C(N)=O	/	.	81	.
O=C1NC(=O)N(Cc2ccco2)C(=O)/C1=C\c1ccco1	.	.	.	.
Cn1c(CSc2cc(C(F)(F)F)nc3ccccc23)n[nH]c1=S	65	.	.	.
S=c1cc(-c2ccccc2)[nH]c(=S)[nH]1	86	.	.	.
CCS(=O)(=O)n1nc(-c2ccco2)nc1SC	82	.	.	.
CCN(CC)Cn1c(O)c(N=NC(=O)Cc2ccc(OC)cc2)c2cc(Br)ccc21	.	.	.	.
O=C(O)CCN1CCCC1	.	.	.	.
O=c1[nH]c(Nc2ccccc2)cc2ccccc12	.	.	76	.
CC(=O)NCCC(=O)Nc1cccc(C#N)c1	.	.	.	.
CC(=O)Nc1ccc(OCC(O)Cn2ccnc2)cc1 (centres undefined)	.	31	.	.
CN1CCN(CNC(=O)c2cnccn2)CC1	.	.	.	.
Cc1cc(=O)oc2cc(OCC(=O)Oc3ccc4c(c3)OCO4)ccc12	.	.	83	.
Cc1ccc(S(=O)(=O)NCCSc2cc(C(F)(F)F)nc3ccccc23)cc1	.	.	.	.
CCN(CC)C(=O)c1cc(-c2ccccc2)on1	.	34	.	.
CC1SC(c2ccccc2)NC1=O (centres undefined)	91	.	.	.
O=C1NC(=Nc2ccccc2)c2ccccc21	.	/	.	.
Clc1ccccc1C1SCC2Nc3ccccc3CN21 (centres undefined)	.	71	.	.
O=C(Cn1c(=S)[nH]c2ccccc21)c1ccc(-c2ccccc2)cc1	/	.	.	.
Cc1nnc2c(Nc3ccccc3I)nc3nonc3n12	.	.	.	-2.8
CCCNC(=O)c1ccc(N2C(=O)c3ccccc3C2=O)cc1	.	.	.	.
CC(=O)[O][Hg][c]1ccccc1	.	.	.	-5.2
